Screening data: PubChem BioAssay, Center for Chemical Genomics, University of Michigan
The entries come from a sample that favours hits as a whole.
Dicer inh = inhibitors of Dicer pre-microRNA processing, primary screen, biochemical, cat-ELCCA, chemiluminescence; 6% of 47,000 active; Endoribonuclease Dicer (Homo sapiens), Q9UPY3; cat-ELCCA pre-miR-21 Dicer processing; stronger effect = higher value; z-score at 25 µM; AID 1347074, 2019; in the data active = z-score above about 3, passing the limit was not always enough;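 also: higher signal means more uncleaved substrate so more Dicer inhibition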
Large screens that a line does not name were inactive.

O=C1CN=C(c2ccc(Cl)cc2)c2oc3ccccc3c2N1	none
O=C1/C(=C/c2ccc(-c3ccccc3)cc2)N2CCC1CC2	none
Cc1c(CCN)c2cccc3c2n1CCC3	Dicer inh 3.55
O=C1CN=C(c2ccccc2)c2oc3ccccc3c2N1	none
CCOc1ccc(NC2=NCCS2)cc1	none
Fc1cccc(CN2CCN(Cc3ccccc3F)CC2)c1	none
COc1ccc2oc3c(c2c1)NC(=O)CN=C3c1ccc(F)cc1	Dicer inh 3.32
CC(=O)OC1CCC2C3CCC4CCC(=O)CC4(C)C3CCC12C (configuration not stated)	none
